What all share (experiment): glycan array binding signal (z-score within array); higher = stronger binding
In test [1] the target is Gal(b1-4)GlcNAc(b1-2)Man(a1-6)[GlcNAc(b1-2)Man(a1-3)]Man(b1-4)GlcNAc(b1-4)[Fuc(a1-6)]GlcNAc. To be noted: glycan notation: IUPAC condensed, linker removed. Put shortly: (§1)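 Glycan array data came from 3228 arrays in the Consortium for Functional Glycomics database, and only arrays with an available protein sequence were kept. Glycan names were put into IUPAC-condensed notation, and columns mapping to the same glycan were averaged. The binding signal is a within-array Z-score, averaged across arrays of one protein sequence run at different concentrations or buffers and across linkers. A negative Z-score can be read as non-binding.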

In test [2] the target is Gal(b1-4)GlcNAc(b1-2)[Gal(b1-4)GlcNAc(b1-4)]Man(a1-3)[Gal(b1-4)GlcNAc(b1-2)[Gal(b1-4)GlcNAc(b1-6)]Man(a1-6)]Man(b1-4)GlcNAc(b1-4)GlcNAc. The settings on record: glycan notation: IUPAC condensed, linker removed; mutation: D151N. Put shortly:
as §1

The target in test [3] is GlcNAc(b1-2)Man(a1-3)[GlcNAc(b1-2)Man(a1-6)]Man(b1-4)GlcNAc(b1-4)GlcNAc. To be noted: glycan notation: IUPAC condensed, linker removed; mutation: D151N. An outline of the steps:
as §1

In test [4] the target is GlcNAc(b1-2)[GlcNAc(b1-4)]Man(a1-3)[GlcNAc(b1-2)Man(a1-6)][GlcNAc(b1-4)]Man(b1-4)GlcNAc(b1-4)GlcNAc. The settings on record: glycan notation: IUPAC condensed, linker removed; mutation: D151N. Put shortly:
as §1

The target in test [5] is HexA(a1-3)GalNAc4S(b1-4)GlcA(b1-3)GalNAc4S(b1-4)GlcA(b1-3)GalNAc4S(b1-4)GlcA(b1-3)GalNAc4S(b1-4)GlcA(b1-3)GalNAc4S(b1-4)GlcA(b1-3)GalNAc4S(b1-4)GlcA(b1-3)GalNAc4S(b1-4)GlcA(b1-3)GalNAc4S. To be noted: glycan notation: IUPAC condensed, linker removed; mutation: D151N. An outline of the steps: as §1
For test [6], the target named is Gal(b1-4)GlcNAc(b1-2)Man(a1-6)[Man(a1-3)]Man(b1-4)GlcNAc(b1-4)GlcNAc. The settings on record: glycan notation: IUPAC condensed, linker removed; mutation: Y104F. Put shortly:
as §1

The target in test [7] is Gal(b1-4)GlcNAc(b1-2)[Gal(b1-4)GlcNAc(b1-4)]Man(a1-3)[Fuc(a1-3)[Gal(b1-4)]GlcNAc(b1-2)Man(a1-6)]Man(b1-4)GlcNAc(b1-4)GlcNAc. To be noted: glycan notation: IUPAC condensed, linker removed; mutation: Y104F. An outline of the steps: as §1
Test [8] has as its target Glc(b1-3)Glc(b1-3)Glc(b1-3)Glc(b1-3)Glc(b1-3)Glc. The settings on record: glycan notation: IUPAC condensed, linker removed; mutation: Y104F. An outline of the steps:
as §1

Another test has as its target Man(a1-3)Man(b1-4)GlcNAc. To be noted: glycan notation: IUPAC condensed, linker removed; mutation: Y104F. An outline of the steps:
as §1

Test [9] deals with Xyl(b1-2)[Man(a1-3)][Man(a1-6)]Man(b1-4)GlcNAc(b1-4)GlcNAc. To be noted: glycan notation: IUPAC condensed, linker removed; mutation: Y104F. Put shortly: as §1
Test [10] has as its target Fuc(a1-3)[Gal(b1-4)]GlcNAc(b1-4)Gal(b1-4)[Fuc(a1-3)]GlcNAc. To be noted: glycan notation: IUPAC condensed, linker removed. Put shortly: as §1
In another test the target is Gal(a1-2)Gal. The settings on record: glycan notation: IUPAC condensed, linker removed. An outline of the steps:
as §1

The target of a further test is Gal(b1-2)Gal. The settings on record: glycan notation: IUPAC condensed, linker removed. An outline of the steps:
as §1

Test [11] has as its target Gal(b1-3)[Fuc(a1-4)]GlcNAc. To be noted: glycan notation: IUPAC condensed, linker removed. Put shortly: as §1
Test [12] has as its target Gal(b1-4)GlcNAc(b1-3)Gal(b1-4)[Fuc(a1-3)]GlcNAc(b1-3)Gal(b1-4)[Fuc(a1-3)]GlcNAc. The settings on record: glycan notation: IUPAC condensed, linker removed. An outline of the steps: as §1
For the next test, the target named is Gal3S(b1-4)Glc6S. To be noted: glycan notation: IUPAC condensed, linker removed. An outline of the steps:
as §1

A further test concerns the target Gal6S(b1-4)Glc6S. To be noted: glycan notation: IUPAC condensed, linker removed. An outline of the steps: as §1
For a further test, the target named is Glc(b1-6)Glc. The settings on record: glycan notation: IUPAC condensed, linker removed. Put shortly: as §1
Test [13] concerns the target GlcNAc(b1-2)Gal(b1-3)GlcNAc. To be noted: glycan notation: IUPAC condensed, linker removed. An outline of the steps: as §1
For the next test, the target named is GlcNAc(b1-3)GalNAc. To be noted: glycan notation: IUPAC condensed, linker removed. Put shortly:
as §1

For test [14], the target named is Neu5Ac(a2-3)Gal(b1-4)GlcNAc(b1-3)Gal(b1-4)[Fuc(a1-3)]GlcNAc. To be noted: glycan notation: IUPAC condensed, linker removed. An outline of the steps: as §1
Test [15] concerns the target Neu5Ac(a2-6)Gal(b1-4)GlcNAc. The settings on record: glycan notation: IUPAC condensed, linker removed. An outline of the steps: as §1
Test [16] has as its target Neu5Ac(a2-8)Neu5Ac(a2-8)Neu5Ac(a2-8)Neu5Ac(a2-3)[GalNAc(b1-4)]Gal(b1-4)Glc. To be noted: glycan notation: IUPAC condensed, linker removed. An outline of the steps:
as §1

For test [17], the target named is Neu5Ac9Ac(a2-6)Gal(b1-4)GlcNAc. The settings on record: glycan notation: IUPAC condensed, linker removed. Put shortly: as §1
For test [18], the target named is Neu5Gc(a2-3)Gal(b1-3)[Fuc(a1-4)]GlcNAc. The settings on record: glycan notation: IUPAC condensed, linker removed. An outline of the steps: as §1

Shown is part of a subset that was picked to be rich in the strongest signals.

B1: ZG16p (Homo sapiens), O60844 (protein)
chain: ARSSSYSGEYGGGGGKRFSHSGNQLDGPITALRVRVNTYYIVGLQVRYGKVWSDYVGGRNGDLEEIFLHPGESVIQVSGKYKWYLKKLLFVTDKGRYLSFGKDSGTSFNAVPLHPNTVLRFISGRSGSLINAIGLHWDVYPSSCSRC
Turning to B1, the “glycan array binding signal (z-score)” value in [1] (mutation: D151N) was -0.565; in test [2], -0.44; in test [3], -0.565; in [4], -0.565; in [5] it was 5.03.

B2: ZG16p (Homo sapiens), O60844 (protein)
chain: ARSSSYSGEYGGGGGKRFSHSGNQLDGPITALRVRVNTYYIVGLQVRYGKVWSDYVGGRNGDLEEIFLHPGESVIQVSGKYKWFLKKLLFVTDKGRYLSFGKDSGTSFNAVPLHPNTVLRFISGRSGSLIDAIGLHWDVYPSSCSRC
For the molecule B2, the “glycan array binding signal (z-score)” value was -0.485 in [1] (mutation: Y104F); -0.485 in test [6]; -0.485 in test [7]; 2.84 in test [8]; 0.015 with Man(a1-3)Man(b1-4)GlcNAc; -0.331 in test [9].

B3: Onconase (Rana pipiens), P22069 (protein)
chain: QDWLTFQKKHITNTRDVDCDNIMSTNLFHCKDKNTFIYSRPEPVKAICKGIIASKNVLTTSEFYLSDCNVTSRPCKYKLKKSTNKFCVTCENQAPVHFVGVGSC
Consider B3, for which the “glycan array binding signal (z-score)” value in test [10] is 1.21; in the test with Gal(a1-2)Gal, 3.22; with Gal(b1-2)Gal, 2.63; in test [11], -0.553; in test [12], 2.54; with Gal3S(b1-4)Glc6S, -0.281. For the same molecule, the “glycan array binding signal (z-score)” value was 0.598 in the test with Gal6S(b1-4)Glc6S; 0.027 in the test with Glc(b1-6)Glc; -0.449 in [13]; -0.84 in the test with GlcNAc(b1-3)GalNAc; -0.671 in [14]; 0.51 in test [15]. Moreover, the “glycan array binding signal (z-score)” value was 2.71 in test [16], -0.006 in [17] and 1.6 in test [18].

The values are drawn from the supplement of paper PMC8728848.
